# Rab9 prom act: Rab9 promoter activation. 320,000 compounds, 2.8% hits. Huh7 Rab9 promoter-luciferase reporter, luminescence, 24 h. Potency, µM (highest dose often 9.22 µM), hits mostly activators; also: nearly all actives have a fitted effect of over 60% in size
#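 Measured in stably transfected Huh7 cells bearing a Rab9 promoter–luciferase construct: 24 h compound treatment at 37 °C, followed by luminescence detection.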
# NPC1 promoter act: NPC1 promoter activation; Huh7 NPC1 promoter luciferase reporter, 24 h; Potency, µM (doses to about 9.22 µM), actives largely listed as activators; 320,000 compounds, 2.4% hits; AID 485313; also: nearly all actives have a fitted effect of over 60% in size
#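 NPC1 promoter–luciferase Huh7 cells; 24 h compound; luminescence.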
# SMN2 splice enh: SMN2 splice variant enhancement; HEK293 SMN2-luciferase splicing reporter, luminescence, 30-36 h; Potency, µM (doses to about 46.1 µM), hits mostly activators; 210,000 compounds, 2.8% hits; AID 1458; also: nearly all actives have a fitted effect of over 55% in size
#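 HEK293 cells carry an SMN2 minigene-luciferase reporter in which exon 7 inclusion puts luciferase in frame. Cells were seeded at 2000 cells/well, attached for 10-12 hours, then exposed to compounds for 30-36 hours at 37C before ONE-Glo luminescence.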
# Luc counter: blocks Kinase-Glo luciferase, a counter-screen artifact | Q27757 | Kinase-Glo luciferase, ATP luminescence, 8 min | Potency, µM (titrated, usually from 38.3 µM), hits mostly inhibitors | 200,000 compounds, 0.28% hits; also: nearly all actives have a fitted effect of over 60% in size
#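 Recombinant Kinase-Glo luciferase, 10 uM ATP (linear range), luciferin; imidazole pH 7.2 / KCl / MgCl2 / Tween / BSA buffer; 8 min RT; luminescence.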
# FLuc counter: inhibits or activates purified firefly luciferase, miR-21 counter-screen; purified FLuc, Km substrates, luminescence inhibition; P08659; 360,000 compounds, 6.9% hits; Potency, µM (series often up to 57.5 µM), actives largely listed as inhibitors; also: nearly all actives have a fitted effect of over 55% in size
# Target sequence (P08659 whole entry, looked up): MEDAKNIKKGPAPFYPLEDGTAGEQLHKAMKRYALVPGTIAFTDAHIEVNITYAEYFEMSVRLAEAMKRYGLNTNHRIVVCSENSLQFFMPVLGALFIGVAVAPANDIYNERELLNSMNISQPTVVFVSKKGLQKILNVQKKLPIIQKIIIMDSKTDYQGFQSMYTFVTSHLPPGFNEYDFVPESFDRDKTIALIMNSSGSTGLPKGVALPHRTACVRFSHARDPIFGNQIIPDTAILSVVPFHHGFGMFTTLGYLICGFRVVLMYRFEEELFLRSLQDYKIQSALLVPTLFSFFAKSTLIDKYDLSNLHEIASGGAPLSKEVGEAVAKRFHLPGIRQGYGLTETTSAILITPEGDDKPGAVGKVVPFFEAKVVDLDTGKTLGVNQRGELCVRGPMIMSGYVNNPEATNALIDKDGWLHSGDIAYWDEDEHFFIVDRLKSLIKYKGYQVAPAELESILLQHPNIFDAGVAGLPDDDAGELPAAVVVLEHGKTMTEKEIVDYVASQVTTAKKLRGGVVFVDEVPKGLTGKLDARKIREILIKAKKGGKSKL
#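 Purified P. pyralis luciferase, 10 nM final, with Km-level 10 uM D-luciferin and 10 uM ATP in 50 mM Tris acetate pH 7.5, 10 mM Mg acetate, 0.01% Tween-20, 0.05% BSA; 6-point qHTS titration about 60 µM downward; luminescence read.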
# ELG1 genotox: induces genotoxicity in HEK293T cells with luciferase-tagged ELG1. HEK293T ELG1-luciferase reporter, luminescence, 16 h. Potency, µM (highest dose often 46 µM), hits mostly activators. 330,000 compounds, 1.3% hits; also: nearly all actives have a fitted effect of over 60% in size
#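 After overnight (16 hr) compound treatment at 37 °C, ELG1-luciferase HEK293T cells were lysed with ONE-Glo; luminescence quantified 30 min later at room temperature.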
# Hits are given with their value; n = inactive; u = inconclusive; x = no result given; [ ] = remark or other dose. A selection: hits, their analogues and other compounds. The true share with any hit is near 7.5%. Calls follow the shape of the dose curve; as a rule, active = well fitted curve in the direction sought with a large enough effect; inconclusive = small, poorly fitted or top-dose-only effect, or another doubt; inactive = no such curve, though single readings can be large; an effect the other way counts as inactive or inconclusive.
SMILES,Rab9 prom act,NPC1 promoter act,SMN2 splice enh,Luc counter,FLuc counter,ELG1 genotox
CC(=O)c1ccc(S(=O)(=O)N2CCN(C(=O)CSc3ccc(C)c(C)c3)CC2)cc1,n,n,x,x,n,n
COc1ccccc1NC(=O)COc1ccc(CO)cc1Cl,u,u,n,n,6.7µM,15µM
O=C(OCc1cccc([N+](=O)[O-])c1)c1ccc2ccccc2n1,n,n,n,n,26.9µM,n
O=C(COC(=O)c1cccc(C(=O)OCC(=O)c2ccc(Br)cc2)n1)c1ccc(Br)cc1,n,n,n,n,u,n
CN(Cc1ccco1)S(=O)(=O)c1nnc(NC(=O)c2cccc(Cl)c2)s1,n,n,x,x,26.9µM,n
Fc1ccccc1CSc1nnc(-c2cccs2)o1,1.8µM,1.8µM,13µM,n,5.4µM,8.2µM
Cc1nc2c(-c3ccccc3)cnn2c(N2CCOCC2)c1C,1.26µM,2.51µM,x,x,3.01µM,6.51µM
Cc1cc(C)c(NC(=O)Cc2ccc(-n3c(C)nc4cccnc43)cc2)c(C)c1,x,x,x,x,n,x
O=C(Nc1ccc(N2CCOCC2)cc1)c1cnsn1,u,u,2.8µM,n,0.95µM,0.16µM
O=C(COC(=O)C1CC1)NC(=O)c1ccccc1,n,n,x,x,n,n
CCOC(=O)Cc1csc(NC(=O)C(NC(=O)C2CCC(C)CC2)C(C)C)n1 (stereo unspecified),n,n,x,x,n,n
COC(=O)N1C(C2CC2)=Cc2ccccc2C1CC(C)=O (stereo unspecified),x,x,n,n,x,x
COc1cc(CCC(=O)NCc2ccc(F)cc2)cc(OC)c1OC,n,n,x,x,n,n
CCN(CC(=O)Nc1ccc(OC)cc1)CC(=O)Nc1ccc2c(c1)OCO2,n,n,x,x,n,n
CN(CC(=O)Nc1cccc(F)c1)CC(=O)NC(c1ccccc1)c1ccccc1,n,n,x,x,n,n
CC(=O)N1CCN(c2ccc(NC(=O)c3ccc4c(c3)OCCO4)cc2Cl)CC1,n,n,x,n,6µM,n
COc1ccc(Cl)c2c1[nH]c1nc(SCc3ccccn3)nnc12,1.8µM,2.8µM,6.3µM,n,6µM,21µM
Cc1ccccc1Cn1cc(NC(=O)c2cc(C3CC3)on2)cn1,u,u,x,x,19µM,n
CN(Cc1cnccn1)C(=O)C1CCC(=O)N(CCc2ccc(Cl)cc2)C1 (stereo unspecified),n,n,x,x,n,n
O=C(COc1ccccc1Cl)Nc1ccc2c(c1)OCO2,u,2.8µM,x,x,3.4µM,3.5µM
O=C(c1ccccc1)c1ccc2nc(-c3ccc(NC(=O)c4ccccc4F)cc3)[nH]c2c1,n,n,n,n,n,u
NC(=O)c1ccc(C[C@H](C(=O)O)N2C(=O)c3ccc(C(=O)O)cc3C2=O)cc1,n,n,x,x,n,x
COc1cc(/C=C/C2=NNC(=O)CC2)cc(OC)c1OC,n,n,x,x,n,u
Cc1ccc(NC(=O)Nc2ccc3c(c2)OCO3)nc1,2.5µM,3.2µM,13µM,n,6.7µM,u
COc1ccc(-c2cc(C(=O)Nc3cccnc3)no2)cc1OC,u,2.2µM,n,x,19µM,u
SMILES,Rab9 prom act,NPC1 promoter act,SMN2 splice enh,Luc counter,FLuc counter,ELG1 genotox
CN1CCN(CCCNC(=O)Cn2c(-c3cccs3)cc3cc(Cl)ccc32)CC1,x,x,x,x,n,x
C/C(=N\NC(=O)c1cc(O)ccc1O)c1cccc(NC(=O)c2cccc(Cl)c2)c1,n,n,x,x,8.49µM,n
Cc1ccc(NC(=O)C2CCCN(C(=O)c3ccc(Cl)cc3)C2)cc1 (stereo unspecified),n,n,n,n,u,n
COc1ccc(OCc2cc(C(=O)N3CCCN(C(C)=O)CC3)no2)c(Cl)c1,n,u,x,x,26.9µM,u
CC1CCN(C(=O)c2cc(-c3ccc(Cl)c(Cl)c3)on2)CC1,n,n,u,n,u,n
Cc1nc2cc(NC(=O)Nc3nccs3)ccc2n1C,1.4µM,1.4µM,14µM,u,4.3µM,2.6µM
O=C(c1cccc(COc2ccc(Cl)cc2Cl)c1)N1CCN(c2ccccn2)CC1,x,x,4µM,n,4.8µM,x
N/C(=N\OC(=O)CCC1CCCCC1)c1cccc([N+](=O)[O-])c1,n,n,n,n,10.7µM,n
